# This is one part of a sample in which hits are shown more often than they occur.
# Shh pathway inh: Sonic Hedgehog pathway inhibition | Shh-LIGHT2 Gli-luciferase reporter, 30 h | inhibition, % (no concentration beside the values) | 22,000 compounds, 2.1% hits | AID 2313;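 active = mean inhibition across valid replicates above about 65%, limit read from the data; inconclusive = mean under the limit, yet half or more replicates past it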;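 also: pathway switched on by Shh-conditioned medium diluted 1 in 25 in low serum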
# MITF inhib: blocks MITF activity. TRPM1 promoter luciferase, luminescence, 24 h. inhibition, % (test concentration not listed). 37,000 compounds, 0.28% hits. AID 2240; in the data active = inhibition above about 85%; inconclusive = no clear call, values can overlap the other calls; inactive = below about 68%;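 also: human melanocyte line stably carrying TRPM1 promoter luciferase reporter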
# * hit, by the source's call; ? = inconclusive; · = not tested or not shown.
SMILES,Shh pathway inh,MITF inhib
Cc1ccc2ccc(C(Nc3ccccn3)c3cccc([N+](=O)[O-])c3)c(O)c2n1 (stereo not drawn),·,52
COc1ccc2sc(SCc3nc(N)nc(Nc4cccc(C)c4C)n3)nc2c1,·,14
CCn1c(=NC(=O)c2ccc(S(=O)(=O)N(C)C)cc2)sc2ccccc21,-135,-45
CN(C)/C=C/C(=O)c1ccsc1,·,-8
O=C(CC(Sc1ccc(Br)cc1)C(=O)O)c1ccc(Cl)cc1 (stereo not drawn),53,6
FC(F)(F)C1(C(F)(F)F)N=C(c2ccccc2)NC(c2ccccc2)=N1,-3,11
Cc1onc(-c2ccccc2)c1C(=O)NCCCn1ccnc1,·,-9
COc1ccc(-c2coc3cc(O)ccc3c2=O)cc1,34,11
COc1cccc2c1C(=O)c1ccc3c(c1C2=O)C(=O)CC(C)(O)C3 (stereo not drawn),-59,-14
CS(=O)(=O)c1sc(NC(=O)Nc2ccc(Cl)cc2)c2c1C=CCC2,106*,47
Cc1ccc2nc(S/C=C/C(=O)c3ccccc3)[nH]c2c1,48,69
O=C(c1cccs1)N1CCCn2c(SCc3ccccc3)nnc21,-9,-17
CC(C)NC(=O)Nc1cccc2c1O[C@H](CN(C)S(=O)(=O)c1ccc(Cl)cc1)[C@H](C)CN([C@@H](C)CO)C2=O,20,-5
CC(Oc1ccccc1)C(=O)Nc1cc([N+](=O)[O-])ccc1O (stereo not drawn),·,100*
CC(=O)Oc1ccc2occ(C(=O)CCN(C)C)c2c1,21,0
C[C@H]1CN([C@@H](C)CO)C(=O)Cc2cc(NC(=O)C3CCCCC3)ccc2O[C@H]1CN(C)CC1CCCCC1,27,-11
COc1ccccc1OCC(=O)Nc1cccc(-c2nnc(-c3ccccc3)o2)c1,·,-99
CC(=O)Nc1nc(C23CC4CC(CC(C4)C2)C3)cs1,·,-19
C=C1C(=O)O[C@H]2C1C[C@@H](OC(C)=O)[C@@]1(C)[C@@H](OC(C)=O)C[C@@H](OC(C)=O)C(=C)[C@H]21 (stereo partly drawn),51,11
CCN(CC)C(=S)CSc1nc(-c2ccccc2)cc(-c2ccco2)c1C#N,-28,10
O=C1N=c2ccccc2=N/C1=N\C(=S)Nc1ccccc1,40,9
O=C1CC(c2ccccc2)N(c2cccc(C(F)(F)F)c2)C(=S)N1 (stereo not drawn),40,-1
Cc1c(NC(=O)CSc2nc3cc(C(=O)N4CCCC4)ccc3s2)c(=O)n(-c2ccccc2)n1C,·,17
CC(C)NC(=O)Nc1ccc2c(c1)CC(=O)N([C@@H](C)CO)C[C@H](C)[C@H](CN(C)C(=O)Nc1ccc3c(c1)OCO3)O2,65*,-6
COc1cccc2c1C(=O)c1c(O)c3c(c(O)c1C2=O)C[C@@](O)(C(=O)CO)C[C@@H]3O[C@H]1C[C@H](N)[C@H](O)[C@H](C)O1,90*,71
SMILES,Shh pathway inh,MITF inhib
C[C@@H]1CCCCO[C@H](CN(C)S(=O)(=O)c2ccc(Cl)cc2)[C@@H](C)CN([C@H](C)CO)C(=O)c2cc(NS(=O)(=O)c3ccc(Cl)cc3)ccc2O1,14,36
Cc1nc(SC2CCCCN(C(=O)c3ccc(Cl)cc3)C2=O)c2c3c(sc2n1)CCCC3 (stereo not drawn),19,-21
NC(=NC(=O)c1ccc(Cl)cc1)c1ccc(C(F)(F)F)cn1,-83,-39
COc1ccc(-n2nnnc2SCC(=O)Nc2ccc(F)cc2)cc1,·,-2
CC(Oc1ccc(Br)cc1)C(=O)Nc1ccccc1[N+](=O)[O-] (stereo not drawn),·,-12
CCC(Sc1nnc(N)s1)C(=O)Nc1sc2c(c1C#N)CCCC2 (stereo not drawn),·,-30
COc1ccc(C(=O)N2c3ccccc3CCc3ccccc32)cc1,-59,25
CC(C)=CCCC(C)(O)C1Cc2cc(C(=O)O)cc(CC=C(C)C)c2O1 (stereo not drawn),-20,·
O=C(CCCN1C(=O)c2cccc3cccc(c23)C1=O)Nc1ccccc1Br,·,-6
C[C@@H]1CN([C@H](C)CO)C(=O)Cc2cc(NC(=O)C3CCCCC3)ccc2O[C@@H]1CN(C)CC1CCCCC1,76*,-8
C[C@H](CO)N1C[C@H](C)[C@@H](CN(C)Cc2ccc(Cl)c(Cl)c2)Oc2c(NS(=O)(=O)c3ccc(F)cc3)cccc2C1=O,22,-21
CC(C)NC(=O)Nc1cccc2c1O[C@H](CN(C)S(=O)(=O)c1ccc(F)cc1)[C@H](C)CN([C@H](C)CO)C2=O,-3,0
NC(N)=NN=Cc1c(Cl)cccc1Cl,65*,0
NCCOc1ccc(Cl)cc1,?,-35
CC(C)NC(=O)Nc1cccc2c1O[C@@H](CN(C)S(=O)(=O)c1ccc(Cl)cc1)[C@@H](C)CN([C@H](C)CO)C2=O,102*,-2
COc1ccc([N+](=O)[O-])cc1NC(=O)COc1ccc(C(C)(C)C)cc1Br,·,89*
O=C(CC1(O)C(=O)Nc2ccc(Br)cc21)c1ccc(NS(=O)(=O)c2ccccc2)cc1 (stereo not drawn),·,14
COc1ccc(S(=O)(=O)Nc2ccc3c(c2)C(=O)N([C@@H](C)CO)C[C@H](C)[C@H](CN(C)Cc2ccc(Oc4ccccc4)cc2)O3)cc1,40,47
C=CC(C)(CC/C=C(\C)C(O)CC=C(C)C)OC1OC(CO)C(O)C(O)C1O (stereo not drawn),78*,·
Cc1ccc(S(=O)(=O)N(C)C[C@@H]2Oc3c(NC(=O)C4CCCCC4)cccc3C(=O)N([C@H](C)CO)C[C@@H]2C)cc1,70*,6
C[C@@H]1CN([C@H](C)CO)C(=O)c2cccc(NC(=O)C3CCCCC3)c2O[C@H]1CN(C)S(=O)(=O)c1ccc(F)cc1,6,0
CC(C)NC(=O)Nc1cccc2c1O[C@H](CN(C)S(=O)(=O)c1ccc(Cl)cc1)[C@@H](C)CN([C@H](C)CO)C2=O,-4,1
O=C1C(Nc2ccccc2)=CC(=O)c2ncccc21,94*,97*
C[C@@H]1CCCCO[C@@H](CN(C)S(=O)(=O)c2cccs2)[C@@H](C)CN([C@H](C)CO)C(=O)c2cc(NS(=O)(=O)c3cccs3)ccc2O1,·,-8
Cn1c(SCCCN2C(=O)c3cccc4cccc(c34)C2=O)nnc1-c1ccncc1,·,-63
SMILES,Shh pathway inh,MITF inhib
O=C(O)COc1cccc(-c2nc3ccccc3s2)c1,·,105*
COc1cccc2c1C(=O)c1c(O)c3c(c(O)c1C2=O)C[C@@](O)(C(=O)CO)C[C@@H]3OC1CC(N)C(O)C(C)O1 (stereo partly drawn),83*,62
COc1ccccc1CCNC(=O)c1ccoc1C,·,-49
Cc1cccc(C(=O)NN(c2ccccc2)c2ccccc2)c1,95*,3
COc1ccc(S(=O)(=O)Nc2ccc3c(c2)C(=O)N([C@H](C)CO)C[C@@H](C)[C@@H](CN(C)Cc2ccc(Cl)c(Cl)c2)O3)cc1,78*,27
COc1cc(O)c(Cc2ccccc2O)c(O)c1C(=O)CCc1ccccc1,30,75
Cc1cccc(NC(=O)CSc2nsc(SCC(=O)Nc3cccc(C)c3)c2C#N)c1,10,6
CCOC(=O)c1cnc(N2CCOCC2)nc1N,-81,-10
COc1cc(O)c(C(=O)CCc2ccccc2)c(O)c1Cc1ccccc1O,5,108*
COc1ccc(S(=O)(=O)Nc2ccc3c(c2)C(=O)N([C@@H](C)CO)C[C@H](C)[C@H](CN(C)Cc2ccc(Cl)c(Cl)c2)O3)cc1,20,8
CC(C)NC(=O)Nc1cccc2c1O[C@@H](CN(C)S(=O)(=O)c1ccc(Cl)cc1)[C@@H](C)CN([C@@H](C)CO)C2=O,96*,16
Clc1cccc(Nc2nnc(-c3ccccc3)c3ccccc23)c1,94*,66
CCOC(=O)C1=C(Nc2ccc(OC(C)=O)cc2)C(=O)N(C(C)(C)C)C1,4,-9
CC(C)(C)c1ccc(-c2[nH]nc(NS(=O)(=O)c3ccccc3)c2Br)cc1,95*,13

# Bioassay records (PubChem)
